# Measurements as given in the supplement of paper PMC10498489.
# Screen size: about 2,300 compounds; about 330 (14%) showed activity. A selection follows. Values without a mark were called inactive.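 The calls were made as follows: active = median modified Z-score above 1.96; inactive = 1.96 or below.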
# Tested on: HepG2 Srxn1-GFP reporter cells (+30 nM CDDO-Me)
# Test: Srxn1-GFP intensity median modified Z-score relative to plate median; higher = stronger NRF2 / oxidative stress reporter activation, active = hit call of the paper
# Conditions: 10 µM; exposure time: 24h
# Summary of the method: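 Per-cell cytoplasmic GFP was measured on confocal images of formaldehyde-fixed, Hoechst-stained HepG2 Srxn1-GFP BAC reporter cells, excluding images with fewer than 100 cells. Before this, the cells (20,000 per well, 96-well plates) were co-exposed for 24 h to compound at 10 μM and an NRF2 activator at 30 nM with ≤0.1% DMSO, in three replicate plates. Each value is the median over replicates of the per-plate modified Z-score of GFP intensity. That score was scaled with 1.4826 × median absolute deviation.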
row,SMILES,Srxn1-GFP intensity median modified Z-score
1,CC(NC(C)(C)C)C(=O)c1cccc(Cl)c1 (configuration not stated) [euspeclibcmpd657],-0.376
2,CC(=O)Oc1ccc(/C=C/c2cc(OC(C)=O)cc(OC(C)=O)c2)cc1 [euspeclibcmpd1618],1.59
3,CC(=O)NC1CCSC1=O (configuration not stated) [euspeclibcmpd1125],0.231
4,CCOP(=S)(OCC)Oc1cc(C)nc(C(C)C)n1 [euspeclibcmpd706],-0.234
5,C=CCc1cc(OC)c2c(c1OC)OCO2 [euspeclibcmpd1480],-0.404
6,N=c1cc[nH]cc1 [euspeclibcmpd895],-0.471
7,Cc1cc(C(C#N)c2ccc(Cl)cc2)c(Cl)cc1NC(=O)c1cc(I)cc(I)c1O (configuration not stated) [euspeclibcmpd694],9.76 (active)
8,CN(C)C1C(=O)C(C(N)=O)C(=O)[C@@]2(O)C(=O)C3C(=O)c4c(O)cccc4[C@@](C)(O)[C@H]3[C@H](O)[C@@H]12 (some centres not stated) [euspeclibcmpd225],-0.444
9,CC(=O)O[C@@H]1CC[C@]2(C)C3CC[C@]4(C)C(=O)CCC4C3CC[C@H]2C1 (some centres not stated) [euspeclibcmpd1810],0.269
10,Cc1nc(=O)c(C[n+]2csc(CCO)c2C)c[nH]1 [euspeclibcmpd1800],0.155
11,CCCCCC1C(=O)O[C@H](C)C(NC(=O)c2cccc(NC=O)c2O)C(=O)O[C@@H](C)[C@@H]1OC(=O)CC(C)C (some centres not stated) [euspeclibcmpd1446],39.4 (active)
12,C[C@]12C=CC(=O)CC1=CCC1C2CC[C@]2(C)C(=O)CCC12 (some centres not stated) [euspeclibcmpd1581],-0.0301
13,N#CC(=Cc1ccc(O)cc1)C(=O)O [euspeclibcmpd1768],-0.146
14,CC[C@H](c1cccc(O)c1)[C@@H](C)CN(C)C [euspeclibcmpd2238],-0.41
15,O=C1C(Cl)=C(Cl)C(=O)C(Cl)=C1Cl [euspeclibcmpd1739],25.8 (active)
16,C=CCN=C=S [euspeclibcmpd920],0.0414
17,Cc1ccc(/N=C/N(C)/C=N/c2ccc(C)cc2C)c(C)c1 [euspeclibcmpd739],0.115
18,CC1=C2CCC3C(CC[C@]4(C)C(=O)CCC34)[C@@]2(C)CCC1=O (some centres not stated) [euspeclibcmpd1163],-0.15
19,CN[C@@H]1[C@@H](O)C(OC2[C@@H](N)C[C@@H](N)[C@H](O[C@H]3O[C@H](C(C)O)[C@@H](O)[C@H](O)[C@H]3N)[C@H]2O)OC[C@]1(C)O (some centres not stated) [euspeclibcmpd1437],-0.354
20,COc1ccc2c(c1OC)C(=O)O[C@@H]2[C@H]1c2cc3c(cc2CCN1C)OCO3 [euspeclibcmpd2270],0.619
21,CN1CCc2cc3c(cc2C1O)OCO3 (configuration not stated) [euspeclibcmpd1021],0.455
22,COc1cc([C@@H]2c3cc4c(cc3[C@H](O)[C@H]3COC(=O)C23)OCO4)cc(OC)c1OC (some centres not stated) [euspeclibcmpd2203],11.5 (active)
23,COc1cc([C@@H]2c3cc4c(cc3[C@H](O)[C@H]3COC(=O)C23)OCO4)cc(OC)c1OC (some centres not stated) [euspeclibcmpd2060],27.1 (active)

row,SMILES,Srxn1-GFP intensity median modified Z-score
1,COc1cc([C@@H]2c3cc4c(cc3[C@H](OC(C)=O)[C@H]3COC(=O)C23)OCO4)cc(OC)c1OC (some centres not stated) [euspeclibcmpd2106],13.1 (active)
2,NCc1cccnc1 [euspeclibcmpd1239],-0.224
3,CC(C)[N+](C)(CCC(C(N)=O)(c1ccccc1)c1ccccc1)C(C)C [euspeclibcmpd164],0.396
4,CC(C)c1cccc(C(C)C)c1O [euspeclibcmpd699],-0.02
5,C[C@]12CCC(=O)CC1=CC=C1C2CC[C@@]2(C)C1CC[C@@]2(O)CCC(=O)O (some centres not stated) [euspeclibcmpd2339],-0.283
6,CCC(C(=O)[C@H](C)[C@@H](O)[C@H](C)[C@@H]1O[C@@H]([C@@H](CC)C(=O)O)CC[C@@H]1C)[C@H]1OC2(C=C[C@@H](O)[C@]3(CC[C@@](C)([C@H]4CC[C@](O)(CC)[C@H](C)O4)O3)O2)[C@H](C)C[C@@H]1C (some centres not stated) [euspeclibcmpd2084],6.06 (active)
7,CC(C)(C)NCC(O)c1cc(Cl)c(N)c(Cl)c1 (configuration not stated) [euspeclibcmpd1154],-0.331
8,CCC(N)C(O)c1ccc(O)c(O)c1 (configuration not stated) [euspeclibcmpd646],-0.33
9,CN1CC(CNC(=O)OCc2ccccc2)C[C@H]2c3cccc4c3c(cn4C)CC21 (some centres not stated) [euspeclibcmpd1151],-0.466
10,COc1cc2c(c(OC)c1OC)-c1ccc(=O)c(O)cc1C(NC(C)=O)CC2 (configuration not stated) [euspeclibcmpd2248],-0.142
11,COc1cc2c(c(OC)c1OC)-c1ccc(OC)c(=O)cc1[C@@H](NC(C)=O)CC2 [euspeclibcmpd73],13.3 (active)
12,CNC(=O)Oc1ccc2c(c1)[C@]1(C)CCN(C)[C@@H]1N2C [euspeclibcmpd611],0.455
13,C[C@H]1C[C@@H](O)[C@]2(O)[C@@]13CC(=O)OC[C@@]2(C)[C@](C)(O)C(=O)C3 [euspeclibcmpd1475],0.639
14,COc1ccc(CN2CCNCC2)c(OC)c1OC [euspeclibcmpd1198],0.677
15,CCOC(=O)c1cncn1[C@H](C)c1ccccc1 [euspeclibcmpd826],-0.145
16,O=C(O)C1[O][Sb]2[O]C(=O)C([O]2)C(C(=O)O)[O][Sb]2[O]C(=O)C1[O]2 (configuration not stated) [euspeclibcmpd2437],3.34 (active)
17,CC(=O)OC1CN2CCC1CC2 (configuration not stated) [euspeclibcmpd385],-0.0983
18,O=[N+]([O-])C(Br)(CO)CO [euspeclibcmpd2257],6.25 (active)
19,COc1ccc(C(=O)O)cc1OC [euspeclibcmpd2003],-0.455
20,C[C@]12CC[C@H](O)CC1=CCC1C2CC[C@]2(C)C(=O)CC[C@@H]12 (some centres not stated) [euspeclibcmpd1201],-0.236
21,OCC(O)[C@H]1O[C@@H]2O[C@H](C(Cl)(Cl)Cl)O[C@@H]2[C@H]1O (some centres not stated) [euspeclibcmpd1184],0.0668
22,O=C(NC(=O)c1c(F)cccc1F)Nc1cc(Cl)c(OC(F)(F)C(F)C(F)(F)F)cc1Cl (configuration not stated) [euspeclibcmpd1213],13.1 (active)
23,CCC1(CC)C(=O)NC(=S)NC1=O,1.23

row,SMILES,Srxn1-GFP intensity median modified Z-score
1,O=C1C=CC(=O)c2c(O)cccc21 [euspeclibcmpd1492],0.761
2,CC1=CC(=O)c2c(O)cccc2C1=O [euspeclibcmpd1444],67.7 (active)
3,CC1(C)C2CC(=O)[C@]3(C)C(CC[C@@]4(C)[C@H](c5ccoc5)OC(=O)C5O[C@]543)[C@@]2(C)C(=O)C[C@H]1O (some centres not stated) [euspeclibcmpd1592],-0.255
4,N#Cc1[nH]n(-c2c(Cl)cc(C(F)(F)F)cc2Cl)c(=N)c1[S+]([O-])C(F)(F)F (configuration not stated) [euspeclibcmpd821],-0.323
5,O=C1CC[C@@]2(O)[C@H]3Cc4ccc(O)c5c4C2(CCN3CC2CC2)C1O5 (some centres not stated) [euspeclibcmpd560],-0.0532
6,Cc1c[nH]cn1 [euspeclibcmpd2111],-0.158
7,CC1=CCC[C@@H]2C1(C)CCC(C)[C@@]2(C)CC/C(C)=C/Cn1c[n+](C)c2c(=N)nc[nH]c21 (some centres not stated) [euspeclibcmpd1491],13.7 (active)
8,COc1ccc2c(c1O)[C@@]13CCN(C)[C@@H](C2)C1=CC(OC)C(=O)C3 (some centres not stated) [euspeclibcmpd1375],-0.172
9,CC(C)c1ccc2c(c1O)CCC1c3coc(O)c3CC[C@]21C (some centres not stated) [euspeclibcmpd2379],-0.468
10,Nc1ccc([As](=O)(O)O)cc1 [euspeclibcmpd2461],11.1 (active)
11,O=C1CC2OCC=C3CN4CC[C@]56c7ccccc7N1C5[C@H]2[C@H]3CC46 (some centres not stated) [euspeclibcmpd327],-0.00366
12,COP(=S)(OC)Oc1ccc(SC)c(C)c1 [euspeclibcmpd1025],-0.288
13,O=C(CCCN1CCC2(CC1)C(=O)NCN2c1ccccc1)c1ccc(F)cc1 [euspeclibcmpd405],10.2 (active)
14,C#C[C@]1(O)CCC2C3CC=C4CC(=O)CCC4C3CC[C@@]21C (some centres not stated) [euspeclibcmpd2269],1.21
15,C#C[C@]1(O)CCC2C3CC=C4CC(=O)CCC4C3CC[C@@]21C (some centres not stated) [euspeclibcmpd2279],0.0789
16,CCCCOC(=O)c1ccccc1C(=O)OCCCC [euspeclibcmpd1242],-0.441
17,CCCCCCCCC(=O)NCc1ccc(O)c(OC)c1 [euspeclibcmpd1268],-0.241
18,C[C@@H]1CC[C@@]2(NC1)O[C@H]1C[C@H]3C4CC=C5C[C@@H](O)CC[C@]5(C)C4CC[C@]3(C)C1[C@@H]2C (some centres not stated) [euspeclibcmpd1732],0.173
19,CC1CCC2(OC1)OC1C(O)C3C4CCC5CC(OC6OC(CO)C(OC7OC(CO)C(O)C(OC8OCC(O)C(O)C8O)C7OC7OC(CO)C(O)C(OC8OC(CO)C(O)C(O)C8O)C7O)C(O)C6O)C(O)CC5(C)C4CCC3(C)C1C2C (configuration not stated) [euspeclibcmpd1933],22.3 (active)
20,C[C@H]1CC[C@]2(NC1)OC1CC3C4CCC5C[C@@H](O[C@@H]6O[C@H](CO)[C@H](O[C@H]7O[C@H](CO)[C@@H](O)[C@H](O[C@@H]8OC[C@@H](O)[C@H](O)[C@H]8O)[C@H]7O[C@@H]7O[C@H](CO)[C@@H](O)[C@H](O)[C@H]7O)[C@H](O)[C@H]6O)CC[C@]5(C)C4CC[C@]3(C)C1[C@@H]2C (some centres not stated) [euspeclibcmpd480],71.3 (active)
21,CC(=O)O[C@H]1C[C@H](O[C@H]2[C@@H](O)C[C@H](O[C@H]3[C@@H](O)C[C@H](O[C@H]4CC[C@@]5(C)C(CCC6C5C[C@@H](O)[C@]5(C)C(c7coc(O)c7)CC[C@]65O)C4)O[C@@H]3C)O[C@@H]2C)O[C@H](C)[C@H]1O[C@@H]1O[C@H](CO)[C@@H](O)[C@H](O)[C@H]1O (some centres not stated) [euspeclibcmpd420],-0.493
